Source: PubChem (Sanford-Burnham Center for Chemical Genomics)
In the library only some 4% were active in any assay of this set; here they are far more common.
TIM10 inh = TIM10 yeast growth inhibition; inhibition, % at 10 µM; actives 1.4% (n = 330,000); S. cerevisiae TIM10 strain growth, BacTiter-Glo luminescence, 24 h;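 active = inhibition of 40% or more at the single tested concentration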;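 also: wild-type TIM10 isogenic control strain grown at permissive 25 °C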
tim23-1 inh = inhibits growth of tim23-1 mutant yeast; actives 1.3% (n = 330,000); inhibition, % at 20 µM; S. cerevisiae tim23-1 growth, BacTiter-Glo luminescence, 24 h; AID 463212;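 active = growth inhibition of the mutant yeast at or above 50%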;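 also: temperature-sensitive mutant grown at 25 °C; plate controls were DMSO-treated mutant yeast for no effect and medium wells lacking yeast for full effect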
NLRP3 yeast inh = NALP3 inhibition in yeast | Yeast reconstituted NLRP3/ASC/caspase-1, beta-gal luminescence, 24 h | inhibition, % at 10 µM | actives 0.39% (n = 330,000);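 active = inhibition of 50% or more; inactive = inhibition below 50%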;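 also: plate controls were induced DMSO wells for no effect and uninduced yeast grown without galactose for full effect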
NALP1 inh = blocks the NALP1 inflammasome reconstituted in yeast; S. cerevisiae NALP1/ASC/caspase-1 growth, X-gal OD620, 72 h; inhibition, % at 10 µM; actives 0.61% (n = 280,000); AID 2071; in the data active = inhibition mostly above about 24%, no sharp cut-off; inactive = mostly below about 32%
tim10-1 inh = inhibits growth of tim10-1 mutant yeast; inhibition, % at 20 µM; S. cerevisiae tim10-1 ts strain growth, BacTiter-Glo, 24 h; actives 2.2% (n = 330,000); AID 463190;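 active = inhibition of at least 40%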;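 also: mutant grown at 25 °C; 0% = DMSO wells with yeast and 100% = wells holding no yeast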
tim23-1 confirm = tim23-1 yeast growth inhibition, confirmed | shares compounds with tim23-1 inh | S. cerevisiae tim23-1 growth, BacTiter-Glo luminescence, 24 h | inhibition, % at 20 µM | actives 83% (n = 4,400);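 active = inhibition above about 39% in either of two replicate wells at 20 µM, limit read from the data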;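 also: temperature-sensitive tim23-1 mutant grown at 25 °C; 0% = DMSO wells with yeast and 100% = medium wells without yeast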
* hit, by the source's call; . = no result shown.

SMILES | TIM10 inh | tim23-1 inh | NLRP3 yeast inh | NALP1 inh | tim10-1 inh | tim23-1 confirm
C=CCn1c(SCC(=O)NCC2CCCO2)nnc1-c1ccncc1 (stereo not drawn) | 8 | -8 | 6 | . | -6 | .
Cc1cc(C)n(CC(O)Cn2c3ccccc3c3ccccc32)c(=O)n1 (stereo not drawn) | 19 | 3 | 21 | 8 | 0 | .
Cn1c(C=O)c(-c2ccc3cc[nH]c3c2)c2ccccc21 | 38 | 64* | -5 | . | 35 | 55*
COc1ccc(Cc2nc3ccccc3[nH]2)cc1OC | -4 | 9 | 10 | -15 | -18 | .
Oc1ccccc1/C=N/NC(=S)NC1CC2CCC1C2 (stereo not drawn) | 5 | 66* | 15 | 24 | 28 | 37
O=C1/C(=C/c2cccs2)COc2ccccc21 | 33 | 58* | -2 | 37 | 28 | 58*
O=Cc1cn(-c2ccccc2)nc1-c1cccnc1 | 40 | 62* | 38 | 17 | 28 | 57*
N=c1oc2ccc([N+](=O)[O-])cc2cc1C(=O)NCc1ccccc1 | 15 | 59* | 16 | 3 | 26 | 56*
CC(C)CC1NC(=O)c2ccccc2-n2c1nc1ccc(Cl)cc1c2=O (stereo not drawn) | 14 | 25 | 6 | . | 19 | .
C#CCOCCOCCOCCNc1nc(N2CCN(C(=O)CCCCCCCCCCNC(=O)[C@H]([C@@H](C)CC)n3cc(CCCCN=C(N)N)nn3)CC2)nc(N2CCN(C(=O)CCCCCCCCCCNC(=O)[C@H](CCCCN)n3cc(C[C@@H](C)CC)nn3)CC2)n1 | 18 | 52* | 19 | . | 26 | 45*
COc1ccccc1Nc1nc2ccc(C)cc2n2cnnc12 | 21 | 51* | 17 | 0 | 32 | 32
CN1c2ccsc2/C(=N/Nc2ccc(F)cc2)CS1(=O)=O | 30 | 53* | 23 | -11 | 36 | -29
C=CCn1c(N)cc(=O)nc1SC(C)C(=O)Nc1ccc(C(=O)OCC)cc1 (stereo not drawn) | 6 | 9 | 15 | 14 | 20 | .
O=C(NC(c1ccccc1)c1cc(Cl)c2cccnc2c1O)c1cccnc1 (stereo not drawn) | -17 | 70* | 21 | -1 | 36 | 80*
COCCN(C(=O)c1ccc(N2C(=O)c3ccccc3C2=O)cc1)c1c(N)n(CC(C)C)c(=O)[nH]c1=O | 16 | 60* | -1 | . | 21 | 51*
COC(=O)N1C(=O)[C@](c2ccccc2)(C(C)C)N1C(=O)OC | 23 | 23 | 11 | 18 | 20 | .
CCCC(=O)NC(c1ccc(C)cc1)c1ccc2cccnc2c1O (stereo not drawn) | -24 | 61* | 17 | 8 | -8 | 58*
O=C(N/N=C/c1cccc(Oc2ccccc2)c1)c1ccccc1F | 1 | 50* | 40 | 24 | 33 | 46*
O=C1ON=C(c2ccccc2)/C1=C/c1ccccc1 | 14 | 51* | 14 | 4 | 20 | 39*
CC1(C)CC(NC(=O)c2ccc(Br)o2)CC(C)(C)N1 | -13 | -1 | 9 | -11 | -15 | .
CCOC(=O)c1ccc(S(=O)(=O)N2CCN(C3CC(=O)N(c4ccccc4C(F)(F)F)C3=O)CC2)cc1 (stereo not drawn) | 5 | -7 | 19 | . | -9 | .
CCOc1ccc(-c2cccc(NC(=O)c3cccs3)c2)nn1 | -2 | 63* | 22 | . | 5 | 47*
Cc1ccc(S(=O)(=O)NCc2csc(-c3cccs3)n2)cc1 | 31 | 59* | 7 | . | 36 | 43*
Cc1nc(SCC(=O)NC2CCS(=O)(=O)C2)c2c(C)c(C)sc2n1 (stereo not drawn) | 6 | 6 | 4 | . | 5 | .
CCOc1cc(NCc2ccccc2)c2ncn(C(C)C)c2c1 | 22 | 63* | 20 | . | -8 | 40*
SMILES | TIM10 inh | tim23-1 inh | NLRP3 yeast inh | NALP1 inh | tim10-1 inh | tim23-1 confirm
O=C(Nc1ncc([N+](=O)[O-])s1)c1ccc2c(c1)OCO2 | 35 | 57* | 39 | 2 | 34 | 59*
CN(CCc1ccccc1)C(=O)c1cccc(NC(=O)Cc2cccc([N+](=O)[O-])c2)c1 | -5 | 12 | 13 | . | 10 | .
CN(C)c1ccc(N=Nc2ccc(S(N)(=O)=O)cc2)cc1 | -10 | -13 | 33 | 25 | 6 | .
CCOC(=O)C1(CCc2ccccc2)CCN(Cc2ccc(O)cc2)CC1 | 0 | 11 | 5 | 17 | -1 | .
O=C(O)c1cccc(N/N=C(\N=Nc2ccccc2)c2ccccc2)c1 | 3 | 53* | 26 | . | 34 | 46*
CC(C)c1ccc(NC(=O)c2cc(Br)ccc2Br)cc1 | 18 | 16 | 3 | 18 | 12 | .
